Screens (PubChem BioAssay)
Cycloheximide cs – Cycloheximide Counterscreen for Small Molecule Inhibitors of Shiga Toxin; cell reporter, cycloheximide protein synthesis inhibition counterscreen; max response, %; 300,000 tested, 12% active; AID 2314, 2010; in the data active = max response mostly above about 13%, no sharp cut-off; inactive = mostly below about 14%; note: read at 38.3 µM for the half of the compounds with a filed dose
Marburg entry inh – qHTS for inhibitors of binding or entry into cells for Marburg Virus. Marburg virus pseudotyped entry inhibition, cell reporter. Potency, µM (highest dose often 37.8 µM), usual class: inhibitors. 300,000 tested, 1.8% active; calls by dose curve; tested in HEK293 cells
Shiga toxin inh – A qHTS for Small Molecule Inhibitors of Shiga Toxin; Vero cells, Shiga toxin protein synthesis inhibition reporter; inhibition, % at 38.7 µM; 290,000 tested, 9.2% active; in the data active = inhibition mostly above about 28%, no sharp cut-off; inactive = mostly below about 43%
Pf growth 96h – Primary qHTS for delayed death inhibitors of the malarial parasite plastid, 96 hour incubation | P. falciparum luciferase reporter growth, 96 h | Potency, µM (top dose mostly 28.7 µM), actives largely listed as inhibitors | 320,000 tested, 6.9% active | AID 504834, 2011
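Compounds incubated with erythrocytes infected by luciferase-expressing P. falciparum (2% hematocrit, 0.05% parasitemia final) for 96 hours, 37 C in 5% CO2. Growth inhibition scored as decreased luciferase luminescence.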
Lassa entry inh – qHTS for Inhibitors of binding or entry into cells for Lassa Virus. Lassa virus pseudotype entry inhibition, cell reporter. Potency, µM (top dose mostly 37.9 µM), hits mostly inhibitors. 300,000 tested, 1.2% active; calls by dose curve; tested in HEK293 cells; note: nearly all actives have a fitted effect of over 50% in size
Pf growth 48h – Primary qHTS for delayed death inhibitors of the malarial parasite plastid, 48 hour incubation. P. falciparum luciferase growth in erythrocytes, 48 h. Potency, µM (doses to about 28.7 µM), hits mostly inhibitors. 310,000 tested, 5.9% active. AID 504832, 2011
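In quantitative HTS format, infected erythrocytes bearing luciferase-reporter parasites were treated for a single generation at 37 C. Luminescence after adding detection reagent served as the growth measure.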
A number is an active result; 0 = inactive; ? = inconclusive; - = no result shown; [ ] = another dose, or the depositor's remark. A selection: hits, their analogues and other compounds. The true share with any hit is near 19%. Unless noted, calls come from the whole dose curve; as a rule, active = well fitted inhibition curve with a large enough effect; inconclusive = small, poorly fitted or top-dose-only effect, or another doubt; inactive = no such curve, though single readings can be large or run the other way.

SMILES	Cycloheximide cs	Marburg entry inh	Shiga toxin inh	Pf growth 96h	Lassa entry inh	Pf growth 48h
Cc1cccc(NC(=O)CC2NC3CCCCC3NC2=O)c1 (centres undefined)	0	0	0	0	0	0
COc1cc(OC)c2c(-c3ccccc3)cc(=O)oc2c1C(CCN1CCCC(C)C1)c1ccc2c(c1)OCO2 (centres undefined)	0	-	0	?	-	12µM
Clc1ccccc1Cn1nnc2ccccc21	0	-	0	0	-	0
CC(C)C[C@H](NC(=O)c1nc[nH]c1C(=O)N1CCc2ccccc2C1)C(=O)OC(C)(C)C	0	-	0	0	-	?
Cc1ccc(CSCc2ccc(C(=O)NC3CC3)o2)cc1	0	-	0	?	-	1.2µM
COCCNC(=O)/C(C#N)=C/c1ccc(C(=O)O)cc1	0	-	0	0	-	0
COc1cccc(-c2nnn(CCc3nn[nH]n3)n2)c1	0	0	0	?	0	0
O=C(COC(=O)C1COc2ccccc2O1)Nc1cccc(Cl)c1 (centres undefined)	-	-	-	0	-	0
CCC(CO)NCc1ccc(OCC(O)c2ccccc2)c(OC)c1 (centres undefined)	0	-	0	0	-	0
COc1ccccc1C(=O)COC(=O)c1ccc(N(C)C)cc1	35	?	94	0	0	0
Cc1ccc(NC(=O)CSc2ncn[nH]2)cc1C	-	-	-	-	0	-
CN(C)c1ccc(/C=C/c2ccncc2)cc1	32	0	68	0	?	0
C/C(=N\NC(=O)CSc1ncccn1)c1ccc2c(c1)OCCO2	0	0	0	?	0	0
CC(=O)c1ccc(N2CCN(C(=O)CCS(=O)(=O)c3ccc4c(c3)NC(=O)CS4)CC2)cc1	44	-	55	?	-	?
COc1ccc(NC(=O)CCc2nnc3ccc(NCc4ccco4)nn23)cc1OC	0	?	0	?	?	0
O=c1oc2ccc(Cl)cc2cc1-c1ccccc1	0	0	0	0	0	0
Cn1nnnc1SCC(=O)c1ccc2c(c1)OCCO2	38	0	97	?	0	0
CN(C)c1ccc(C(=O)n2nnc3ccccc32)cc1	57	0	116	-	0	0
CCOC(=O)c1cnn(-c2ccc(C(=O)Nc3cccc(C(C)=O)c3)cc2)c1N	-	-	-	-	0	-
C=C1C(=O)[C@]23[C@H](O)[C@H]1CC[C@H]2[C@@]12COC3(O)[C@H](O)[C@@H]1C(C)(C)CC[C@@H]2O	0	-	0	-	-	-
COc1ccc(NC(=O)c2ccc(C(=O)c3ccccc3)o2)cc1	30.2	0	0	0	?	7.38µM
COc1cccc(C(=O)Nn2cnnc2)c1OC	0	-	-	2.1µM	-	0
Cc1cc(/C=N/n2cnnc2)c(C)n1-c1ccc(OCc2ccc(F)cc2)cc1	20	?	0	?	?	0
Cc1cccc(C)c1NC(=O)c1csc2c1CCCC2	-	0	-	-	-	-
CCCCN(C)CCCNC(=O)C1CC(=O)N(Cc2ccc(OC)cc2)C1 (centres undefined)	0	0	0	12µM	0	0
SMILES	Cycloheximide cs	Marburg entry inh	Shiga toxin inh	Pf growth 96h	Lassa entry inh	Pf growth 48h
CC(C)(C)SCCNC(=O)/C=C/c1cccc([N+](=O)[O-])c1	25.5	?	66.4	0	0	0
COc1ccc(C)cc1-n1nnnc1SCC(=O)N1CCC(C(=O)Nc2nccs2)CC1	0	0	0	1.7µM	0	0
CCOC(=O)C1C(=O)C=C(N2CCOCC2)CC1c1cccc(OC)c1 (centres undefined)	0	0	0	?	0	?
CC(=O)Oc1ccc(C(=O)[C@H]2[C@H]3C(=O)N(c4ccccc4)C(=O)[C@H]3[C@@H]3C=CC=NN32)cc1	0	?	0	0	0	0
O=S(=O)(N/N=C/c1ccccc1F)c1ccccc1	0	0	0	0	0	0
C#CC[N+]1(CC#Cc2ccccc2)CCCC1	0	0	0	0	0	3.3µM
Cc1ccc(C(CNC(=O)C(=O)Nc2ccc3c(c2)OCCO3)N2CCN(C)CC2)cc1 (centres undefined)	-	?	-	0	0	7.4µM
CCCCNC(=O)Cn1cnc2sc(C(=O)OCC)c(C)c2c1=O	0	0	0	0	0	0
Cn1c(CN2CCCCC2)nc2cc(NC(=O)c3ccc(F)cc3)ccc21	34	?	0	?	?	0
COC(=O)COc1ccc(NC(=O)C2CCCO2)cc1 (centres undefined)	0	0	0	?	0	0
COC(=O)c1ccccc1NC=C1C(=O)OC2(CCCCC2)OC1=O	0	0	0	?	0	0
Cc1ccc(NC(=O)Cc2ccc3c(c2)CCCC3)cc1C	23.4	0	0	0	?	0
